Active and inactive are the calls of the source.
Assays:
[1] = system: PRMT1 (protein arginine N-methyltransferase 1); assay: PRMT1 binders on small-molecule microarrays, primary screen, biochemical, small-molecule microarray, 635 nm fluorescence (AID 1088); conditions: small-molecule microarray binding, higher = more signal;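 further: binding of Prmt1 protein to compounds spotted on small-molecule microarray slides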
[2] = yeast growth modulation, basal conditions, primary screen, YJM789 clinical isolate, OD600, 24 h (AID 1089);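 further: growth of clinical yeast isolate S. cerevisiae YJM 789 seeded 1000 cells per well; test concentration not given here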; conditions: S. cerevisiae YJM789 growth, higher = more signal, called active from +8 up or from −8 down
[3] = fission yeast growth modulation, primary screen, strain 972, OD600, 24 h, no modulator (AID 1090);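 further: basal condition with compound alone and no growth modifier present; test concentration not given here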; conditions: S. pombe 972 growth, higher = more signal, called active from +8 up or from −8 down
[4] = S. cerevisiae growth modulation with rapamycin, primary screen, strain BY4716, OD600, 96 h (AID 1091); conditions: higher = more signal, called active from +8 up or from −8 down; further: test concentration not given here
[5] = target: Torsin-1A-interacting protein 2 (Homo sapiens) (UniProt Q8NFQ8); assay: LULL1 binders on small-molecule microarray, primary screen, cell lysate, human LULL1 lysate, 635/667 nm fluorescence (AID 1092); conditions: hLULL1 lysate binding, 635 nm fluorescence, higher = more signal;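 further: probe is lysate of COS7 cells overexpressing human LULL1; score merges per-feature 667 nm fluorescence with signal-to-noise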
Chain of Torsin-1A-interacting protein 2 (Homo sapiens) (Q8NFQ8 whole entry, looked up): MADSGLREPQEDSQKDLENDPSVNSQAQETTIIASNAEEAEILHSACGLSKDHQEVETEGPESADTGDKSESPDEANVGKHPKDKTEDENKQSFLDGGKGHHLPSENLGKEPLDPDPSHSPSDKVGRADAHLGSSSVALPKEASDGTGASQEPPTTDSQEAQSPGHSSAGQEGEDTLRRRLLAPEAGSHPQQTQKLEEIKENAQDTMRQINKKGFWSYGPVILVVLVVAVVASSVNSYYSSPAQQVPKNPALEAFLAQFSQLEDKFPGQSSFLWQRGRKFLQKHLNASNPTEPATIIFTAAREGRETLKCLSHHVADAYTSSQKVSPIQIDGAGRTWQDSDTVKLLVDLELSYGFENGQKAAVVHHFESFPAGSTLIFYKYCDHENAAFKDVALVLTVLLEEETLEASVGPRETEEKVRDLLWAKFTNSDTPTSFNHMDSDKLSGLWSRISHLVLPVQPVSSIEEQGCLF

[6] = E. coli growth modulation, two-sided OD650, primary screen, E. coli filamentation project, strain DRC41, 24 h (AID 1093); conditions: OD650, 24 h, higher = more signal, called active from +8 up or from −8 down;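 further: MC1000 strain lacking acrAB efflux and sulA so SOS filamentation is blocked; test concentration not given here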
[7] = small-molecule microarray binders of probe aLefty2, primary screen, biochemical, biotinylated probe, 635/667 nm fluorescence (AID 1094); conditions: higher = more signal;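 further: score merges spot fluorescence near 667 nm with spot signal-to-noise ratio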
[8] = system: Noggin (protein binding on small-molecule microarray); assay: Noggin binders on small-molecule microarray, primary screen, biochemical, 635/667 nm fluorescence (AID 1095); conditions: 635 nm fluorescence, higher = more signal;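 further: score merges 667 nm feature fluorescence with signal to noise over triplicate slides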
[9] = target: Neurogenic locus notch homolog protein 3 (Homo sapiens) (UniProt Q9UM47); assay: NOTCH3 binders on small-molecule microarray, primary screen, biochemical, 635/667 nm fluorescence (AID 1096); conditions: NOTCH3 binding, 635 nm fluorescence, higher = more signal
Chain of Neurogenic locus notch homolog protein 3 (Homo sapiens) (Q9UM47 whole entry, looked up): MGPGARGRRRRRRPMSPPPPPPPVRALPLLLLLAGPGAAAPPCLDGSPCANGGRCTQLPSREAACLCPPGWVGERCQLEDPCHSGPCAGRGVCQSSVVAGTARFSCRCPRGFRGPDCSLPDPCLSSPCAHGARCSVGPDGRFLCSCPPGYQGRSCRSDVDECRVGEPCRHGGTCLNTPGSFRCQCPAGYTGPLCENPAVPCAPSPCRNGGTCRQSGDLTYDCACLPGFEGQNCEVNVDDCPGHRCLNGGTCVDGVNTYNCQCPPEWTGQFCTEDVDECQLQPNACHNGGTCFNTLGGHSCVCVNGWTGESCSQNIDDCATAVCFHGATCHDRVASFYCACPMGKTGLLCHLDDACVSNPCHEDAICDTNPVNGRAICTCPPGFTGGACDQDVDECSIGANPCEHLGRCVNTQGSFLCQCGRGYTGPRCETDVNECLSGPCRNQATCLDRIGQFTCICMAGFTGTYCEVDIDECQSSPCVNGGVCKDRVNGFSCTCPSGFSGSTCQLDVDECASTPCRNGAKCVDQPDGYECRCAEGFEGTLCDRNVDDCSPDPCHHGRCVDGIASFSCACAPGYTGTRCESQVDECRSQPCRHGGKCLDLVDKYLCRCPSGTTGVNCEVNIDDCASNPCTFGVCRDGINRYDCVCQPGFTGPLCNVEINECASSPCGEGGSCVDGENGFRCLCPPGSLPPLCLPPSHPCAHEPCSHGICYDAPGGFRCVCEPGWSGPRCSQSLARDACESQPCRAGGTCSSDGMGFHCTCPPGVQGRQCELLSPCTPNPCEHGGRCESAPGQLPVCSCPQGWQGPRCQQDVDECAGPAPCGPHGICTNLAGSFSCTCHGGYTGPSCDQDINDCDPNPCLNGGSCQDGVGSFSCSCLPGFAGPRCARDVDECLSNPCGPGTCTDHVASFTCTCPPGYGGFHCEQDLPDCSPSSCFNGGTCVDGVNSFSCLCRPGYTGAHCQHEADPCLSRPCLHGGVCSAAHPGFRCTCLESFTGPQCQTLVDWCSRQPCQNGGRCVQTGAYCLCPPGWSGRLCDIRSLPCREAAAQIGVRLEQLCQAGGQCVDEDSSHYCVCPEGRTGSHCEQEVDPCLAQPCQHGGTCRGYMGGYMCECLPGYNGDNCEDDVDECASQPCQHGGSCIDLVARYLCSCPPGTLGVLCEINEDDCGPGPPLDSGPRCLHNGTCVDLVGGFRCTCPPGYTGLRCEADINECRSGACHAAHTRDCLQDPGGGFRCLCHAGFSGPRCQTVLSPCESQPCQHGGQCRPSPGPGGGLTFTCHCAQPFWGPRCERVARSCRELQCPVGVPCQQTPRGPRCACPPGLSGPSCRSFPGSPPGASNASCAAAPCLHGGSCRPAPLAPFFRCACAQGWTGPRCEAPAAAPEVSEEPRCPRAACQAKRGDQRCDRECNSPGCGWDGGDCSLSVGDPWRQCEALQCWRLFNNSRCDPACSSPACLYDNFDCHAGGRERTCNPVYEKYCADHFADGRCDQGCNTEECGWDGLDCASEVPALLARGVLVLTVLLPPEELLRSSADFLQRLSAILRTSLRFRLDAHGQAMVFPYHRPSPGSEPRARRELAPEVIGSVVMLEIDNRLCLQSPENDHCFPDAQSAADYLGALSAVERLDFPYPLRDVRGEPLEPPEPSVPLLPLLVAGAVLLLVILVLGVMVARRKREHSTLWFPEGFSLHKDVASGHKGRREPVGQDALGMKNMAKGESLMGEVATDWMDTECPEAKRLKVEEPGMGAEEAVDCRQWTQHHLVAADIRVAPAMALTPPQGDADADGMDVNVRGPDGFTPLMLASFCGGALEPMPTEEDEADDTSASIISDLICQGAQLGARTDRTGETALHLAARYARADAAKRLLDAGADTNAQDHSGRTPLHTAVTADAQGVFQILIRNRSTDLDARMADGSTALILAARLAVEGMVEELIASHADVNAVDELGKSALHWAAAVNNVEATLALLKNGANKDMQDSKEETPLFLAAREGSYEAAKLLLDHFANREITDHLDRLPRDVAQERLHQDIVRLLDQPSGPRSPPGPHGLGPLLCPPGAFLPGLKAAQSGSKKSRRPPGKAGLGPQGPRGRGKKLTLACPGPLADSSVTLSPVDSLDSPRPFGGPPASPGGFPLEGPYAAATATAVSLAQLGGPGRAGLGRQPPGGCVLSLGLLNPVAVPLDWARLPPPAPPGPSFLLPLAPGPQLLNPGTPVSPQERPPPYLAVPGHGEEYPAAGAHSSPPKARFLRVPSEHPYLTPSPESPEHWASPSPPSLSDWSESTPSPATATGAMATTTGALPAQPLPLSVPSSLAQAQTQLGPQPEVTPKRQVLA

[10] = small-molecule microarray binders of probe aEGFR, primary screen, biochemical, biotinylated probe, 635/667 nm fluorescence (AID 1097); conditions: higher = more signal;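 further: probe is a biotinylated anti-EGFR antibody binding compounds printed on slides; score combines fluorescence near 667 nm and signal to noise of each spot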
[11] = system: Plasmodium falciparum Sir2 (PF13_0152, Sir2A); assay: pfSir2 binders on small-molecule microarrays, primary screen, biochemical, small-molecule microarray, 635 nm fluorescence (AID 1098); conditions: small-molecule microarray binding, fluorescence 635 nm; higher = more signal;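 further: score merges spot fluorescence intensity with its signal-to-noise ratio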
[12] = small-molecule microarray binders of probe aDKK1, primary screen, biochemical, biotinylated probe, 635/667 nm fluorescence (AID 1099); conditions: higher = more signal;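 further: score merges 667nm spot fluorescence with signal to noise across triplicate slides; reference of the scale not given here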
[13] = small-molecule microarray binders of probe aCHRDL2, primary screen, biochemical, biotinylated probe, 635/667 nm fluorescence (AID 1100); conditions: higher = more signal
[14] = splicing luciferase reporter signal modulators, primary screen, spliceosome inhibition project, cell-based, HEK293, splice +/- reporter (AID 1101); conditions: luminescence, 24 h, higher = more signal, called active from +8 up or from −8 down;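 further: HEK293 cells carrying a splicing-competent luciferase reporter gene; test concentration not given here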
[15] = target: Fibroblast growth factor 10 (Homo sapiens) (UniProt O15520); assay: FGF10 binders on small-molecule microarrays, primary screen, biochemical, small-molecule microarray, 635 nm fluorescence (AID 1102); conditions: FGF10 binding, fluorescence 635 nm, higher = more signal
Chain of Fibroblast growth factor 10 (Homo sapiens) (O15520 whole entry, looked up): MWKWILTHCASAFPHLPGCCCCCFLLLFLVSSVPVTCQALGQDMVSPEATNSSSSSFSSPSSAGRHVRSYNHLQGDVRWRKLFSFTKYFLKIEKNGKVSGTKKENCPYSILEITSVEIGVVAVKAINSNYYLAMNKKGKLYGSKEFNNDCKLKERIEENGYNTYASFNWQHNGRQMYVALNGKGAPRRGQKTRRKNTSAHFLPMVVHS

[16] = system: glycogen synthase kinase-3 (GSK3A per assay name; protocol says GSK3B); assay: GSK3 binders on small-molecule microarrays, primary screen, biochemical, small-molecule microarray, 635 nm fluorescence, GSK3A (AID 1103); conditions: small-molecule microarray binding, fluorescence 635 nm; higher = more signal; further: the record names both GSK3A and GSK3B
[17] = target: Epidermal growth factor receptor (Homo sapiens) (UniProt P00533); assay: EGFR binders on small-molecule microarrays, primary screen, biochemical, small-molecule microarray, 635 nm fluorescence (AID 1104); conditions: EGFR binding, higher = more signal;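 further: score merges 667 nm emission intensity with spot signal to noise over triplicate slides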
Chain of Epidermal growth factor receptor (Homo sapiens) (P00533 whole entry, looked up): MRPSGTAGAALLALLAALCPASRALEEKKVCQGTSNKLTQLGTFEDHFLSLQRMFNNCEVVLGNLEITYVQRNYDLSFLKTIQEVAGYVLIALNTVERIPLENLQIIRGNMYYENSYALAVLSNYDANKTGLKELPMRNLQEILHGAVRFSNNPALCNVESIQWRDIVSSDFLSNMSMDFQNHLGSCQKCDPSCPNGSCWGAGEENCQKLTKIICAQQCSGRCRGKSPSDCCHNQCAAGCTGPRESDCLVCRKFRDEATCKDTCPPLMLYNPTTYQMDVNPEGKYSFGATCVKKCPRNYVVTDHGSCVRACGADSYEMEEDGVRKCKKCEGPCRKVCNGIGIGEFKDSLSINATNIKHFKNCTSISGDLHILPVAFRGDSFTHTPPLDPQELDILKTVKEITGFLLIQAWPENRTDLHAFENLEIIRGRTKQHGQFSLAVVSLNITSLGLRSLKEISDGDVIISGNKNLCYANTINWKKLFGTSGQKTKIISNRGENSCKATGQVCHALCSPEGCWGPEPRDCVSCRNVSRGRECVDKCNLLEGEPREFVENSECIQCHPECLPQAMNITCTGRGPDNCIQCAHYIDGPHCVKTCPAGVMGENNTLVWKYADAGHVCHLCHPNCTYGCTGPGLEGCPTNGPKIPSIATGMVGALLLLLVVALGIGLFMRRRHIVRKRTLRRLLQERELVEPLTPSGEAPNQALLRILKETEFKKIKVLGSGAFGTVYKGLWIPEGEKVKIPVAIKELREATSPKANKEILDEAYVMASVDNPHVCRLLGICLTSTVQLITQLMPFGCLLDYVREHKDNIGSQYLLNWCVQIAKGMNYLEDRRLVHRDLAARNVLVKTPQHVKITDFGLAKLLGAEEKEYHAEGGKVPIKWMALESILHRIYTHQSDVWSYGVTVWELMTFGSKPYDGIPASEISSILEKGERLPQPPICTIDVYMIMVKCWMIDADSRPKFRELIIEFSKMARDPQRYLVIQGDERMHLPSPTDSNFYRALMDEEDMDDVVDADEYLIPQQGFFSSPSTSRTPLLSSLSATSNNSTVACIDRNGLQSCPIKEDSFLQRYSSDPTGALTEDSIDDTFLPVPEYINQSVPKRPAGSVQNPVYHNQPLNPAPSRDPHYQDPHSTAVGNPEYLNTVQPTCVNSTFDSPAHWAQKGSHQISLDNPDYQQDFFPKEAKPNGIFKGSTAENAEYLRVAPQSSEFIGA

[18] = target: Follistatin-related protein 3 (Homo sapiens) (UniProt O95633); assay: FSTL3 binders on small-molecule microarrays, primary screen, biochemical, small-molecule microarray, 635 nm fluorescence (AID 1105); conditions: FSTL3 binding, higher = more signal;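 further: score merges emission near 667 nm and signal to noise per printed spot across three slides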
Chain of Follistatin-related protein 3 (Homo sapiens) (O95633 whole entry, looked up): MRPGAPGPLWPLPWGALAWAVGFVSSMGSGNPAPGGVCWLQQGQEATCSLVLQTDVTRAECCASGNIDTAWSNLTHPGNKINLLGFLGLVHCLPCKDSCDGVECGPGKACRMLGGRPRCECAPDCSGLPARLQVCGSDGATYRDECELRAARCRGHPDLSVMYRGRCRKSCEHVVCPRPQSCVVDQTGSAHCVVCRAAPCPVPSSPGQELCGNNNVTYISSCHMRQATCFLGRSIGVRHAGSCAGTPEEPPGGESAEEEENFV

[19] = target: Dickkopf-related protein 1 (Homo sapiens) (UniProt O94907); assay: DKK1 binders on small-molecule microarrays, primary screen, biochemical, small-molecule microarray, 635 nm fluorescence scan (AID 1106); conditions: DKK1 binding, higher = more signal;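 further: score merges emission near 667 nm with signal to noise over three replicate slides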
Chain of Dickkopf-related protein 1 (Homo sapiens) (O94907 whole entry, looked up): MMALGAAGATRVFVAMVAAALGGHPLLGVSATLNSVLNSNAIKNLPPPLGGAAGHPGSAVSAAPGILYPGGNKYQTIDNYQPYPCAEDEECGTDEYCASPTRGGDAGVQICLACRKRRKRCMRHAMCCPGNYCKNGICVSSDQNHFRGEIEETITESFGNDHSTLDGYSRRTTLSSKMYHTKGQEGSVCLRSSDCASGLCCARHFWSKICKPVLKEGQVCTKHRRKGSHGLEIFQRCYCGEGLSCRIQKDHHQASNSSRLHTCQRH

[20] = system: Inhibin beta A chain (activin A); assay: INHBA (activin A) binders on microarrays, primary screen, biochemical, small-molecule microarray, 635 nm fluorescence scan (AID 1107); conditions: small-molecule microarray binding, higher = more signal;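 further: mouse activin A protein probed at 4.33 µg/mL on printed slides; score merges bound-protein fluorescence near 667 nm with spot signal-to-noise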

SMILES | composite z-score [1] | z-score [2] | z-score [3] | z-score [4] | composite z-score [5] | z-score [6] | composite z-score [7] | composite z-score [8] | composite z-score [9] | composite z-score [10] | composite z-score [11] | composite z-score [12] | composite z-score [13] | z-score [14] | composite z-score [15] | composite z-score [16] | composite z-score [17] | composite z-score [18] | composite z-score [19] | composite z-score [20]
CC(=O)NCCCC[C@@H]1NC(=O)[C@H]2C[C@@H](C(=O)NCCCCCC[N+](C)(C)C)[C@@H](c3ccc(O)cc3)N2C1=O | 1.55 | -0.509 (inactive) | 0.555 (inactive) | -0.489 (inactive) | 3.04 | 0.478 (inactive) | -0.0206 | 1.46 | 0.702 | -0.125 | 1.71 | -0.186 | -0.414 | -0.652 (inactive) | 0.348 | 0.612 | 0.173 | 0.946 | 1.23 | 0.965
COC(=O)C(CC#Cc1ccc2c(c1)[C@]1(C(=O)N2)[C@H](c2ccc(O)cc2)N2[C@H](c3ccccc3)[C@H](c3ccccc3)OC(=O)[C@H]2[C@@H]1C(=O)N1CCc2cc(OC)c(OC)cc2C1)C(=O)OC | 1.54 | 1.39 (inactive) | 1.12 (inactive) | 0.735 (inactive) | 1.59 | -0.829 (inactive) | -0.109 | 0.958 | 1.05 | 0.232 | 1.38 | 0.505 | 0.724 | -0.541 (inactive) | 0.817 | 1.32 | 0.708 | 1.29 | 1.06 | -0.0531
COc1ccc(CCNC(=O)[C@@]2(Sc3ccc(C)cc3)CC(=O)N(Cc3cc(C(F)(F)F)cc(C(F)(F)F)c3)[C@@H]2c2ccc(CO)cc2)cc1 | -0.772 | -1.11 (inactive) | -0.912 (inactive) | -0.683 (inactive) | 0.92 | -0.466 (inactive) | 0.344 | -1.69 | -1.26 | -0.213 | 0.629 | 0.18 | 1.14 | 0.257 (inactive) | -1.59 | -0.655 | -1.81 | -0.927 | -1.88 | -0.497
CN(C)CCCNC(=O)[C@@H]1c2ccccc2C(=O)N(C2Cc3ccccc3C2)[C@H]1c1ccc(CO)cc1 | 1.56 | -0.463 (inactive) | -0.271 (inactive) | -0.915 (inactive) | 2.03 | 0.688 (inactive) | -0.127 | 0.0726 | 0.241 | 0.111 | 1.78 | 0.227 | 0.559 | -0.196 (inactive) | -0.514 | 1.27 | -0.741 | -0.12 | -0.273 | 0.923
CC(C)C[C@@H]1NC(=O)[C@H]2C[C@@H](C(=O)NCCCCCNC(=O)CS)[C@@H](c3ccc(O)cc3)N2C1=O | 1.54 | 0.553 (inactive) | -0.12 (inactive) | 0.871 (inactive) | 2.11 | 0.488 (inactive) | -0.077 | 0.528 | 0.634 | -0.0007 | 1.56 | -0.0363 | 0.203 | 0.0983 (inactive) | 1.08 | 1.33 | 0.521 | 0.848 | 1.01 | 0.0563
COc1cc2c(cc1O)C(c1ccc(CN3CCCC3)cc1)N(Cc1ccc([N+](=O)[O-])o1)CC2 (stereo not given) | -0.246 | -0.686 (inactive) | -2.48 (inactive) | -0.604 (inactive) | 1.65 | 0.098 (inactive) | -0.299 | -0.408 | 0.577 | -0.227 | 1.23 | -0.276 | -0.0934 | 0.982 (inactive) | 0.116 | -0.903 | -0.0173 | 0.0429 | -0.299 | -0.289
NCCCC[C@@H]1NC(=O)[C@H]2C[C@@H](C(=O)NCc3ccc(F)cc3)[C@@H](c3ccc(O)cc3)N2C1=O | 1.3 | 0.804 (inactive) | 0.368 (inactive) | 0.656 (inactive) | 3.3 | -0.656 (inactive) | 0.726 | 1.09 | 0.997 | 0.149 | 1.6 | 0.831 | 1.07 | 0.374 (inactive) | 0.186 | 1.33 | 0.117 | 1 | 0.496 | 1.2
COc1ccc(NC(=O)O[C@H]2[C@H](OC(=O)Nc3ccc4c(c3)OCO4)[C@H](OC(=O)Nc3ccc4c(c3)OCO4)[C@@H](OC)O[C@@H]2CO)cc1 | 1.54 | 1.87 (inactive) | 1.41 (inactive) | 4.72 (inactive) | 2.96 | 0.212 (inactive) | -0.121 | -0.0137 | 0.569 | -0.0922 | 1.51 | 0.125 | 0.58 | -0.213 (inactive) | 0.81 | 1.23 | -0.385 | 0.59 | 0.409 | 0.753
CC(C)C(=C=CC[C@@H](O)c1ccccc1OCCO)C[C@@H](O)c1cc(Cl)cc(Cl)c1O | 1.54 | -0.0964 (inactive) | -1.46 (inactive) | -0.443 (inactive) | 2.7 | -0.101 (inactive) | -0.108 | 1.67 | 1.09 | 0.0182 | 0.665 | -0.102 | -0.555 | -1.59 (inactive) | 1.46 | 1.13 | 0.472 | 1.16 | 0.741 | 0.169
